Experimental data from PubChem BioAssay (NCATS).
Records with an inconclusive call do not appear. Calls of active or inactive are those of the source. Unless noted, calls come from the whole dose curve; as a rule, active = well fitted curve in the direction sought with a large enough effect; inconclusive = small, poorly fitted or top-dose-only effect, or another doubt; inactive = no such curve, though single readings can be large; an effect the other way counts as inactive or inconclusive.

Legend:
[1] = qHTS to identify inhibitors of the type 1 interferon - major histocompatibility complex class I in skeletal muscle: primary screen against the NCATS Mechanism Interrogation Plate v5.0 (MIPE) Libary (AID 1347411); settings: iHSKM cells + IFN-b, HiBiT-tagged MHC-I luminescence, 24 h; series mostly up to 45.8 µM; note: nearly all actives have a fitted effect of over 65% in size; note: potency is the fitted concentration of half-maximal effect;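 for activity change, negative = inhibition: plate controls were vehicle for no effect and reference inhibitor for full effect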
Procedure, shortened: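 HLA-B HiBit myoblasts, dexamethasone-free medium + 4 ng/ml IFN-b, 24 h compound, 11-pt 1:3 from 46 uM final. Readout: Nano-Glo HiBiT lytic luminescence after 10 min lysis, RT.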

[2] = Primary qHTS for inhibitors of nuclear receptor binding SET domain protein 2 (NSD2) in an isogenic RCH-ACV NSD2 p.E1099K mutant (9B) (AID 1645876); settings: RCH-ACV NSD2 E1099K (9B) viability, CellTiter-Glo, 72 h; series mostly up to 44.9 µM; note: nearly all actives have a fitted effect of over 70% in size; note: potency is the fitted concentration of half-maximal effect
[3] = Primary qHTS for inhibitors of nuclear receptor binding SET domain protein 2 (NSD2) in an RCH-ACV wild type WT cells (2C) (AID 1645877); settings: RCH-ACV (leukaemia line) NSD2 WT (2C) viability, CellTiter-Glo, 72 h; series mostly up to 44.9 µM; note: nearly all actives have a fitted effect of over 70% in size; note: potency is the fitted concentration of half-maximal effect
[4] = molecular target: Glutathione peroxidase 1 (Homo sapiens) (UniProt P07203); experiment: Primary qHTS Assay for Inhibitors of Recombinant Selenoprotein Glutathione Peroxidase 1 (GPX1) (AID 1845191); settings: recombinant GPX1, GR-coupled NADPH fluorescence, 15 min; series mostly up to 48.8 µM; note: nearly all actives have a fitted effect of over 65% in size
Chain of Glutathione peroxidase 1 (Homo sapiens) (P07203 whole entry, looked up): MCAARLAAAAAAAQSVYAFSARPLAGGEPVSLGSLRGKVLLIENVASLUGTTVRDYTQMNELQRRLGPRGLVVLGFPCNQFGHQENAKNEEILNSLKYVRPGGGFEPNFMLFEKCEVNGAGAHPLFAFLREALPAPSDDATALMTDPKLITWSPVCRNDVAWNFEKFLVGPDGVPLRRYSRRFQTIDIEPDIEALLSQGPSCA
Procedure, shortened: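 GPX1 10 nM, GR 100 nM, GSH 1 mM, NADPH 0.5 mM, CHP 0.5 mM (final). 30-min cpd preincubation, RT. Ex340/Em450 read t=0, t=15 min.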

[5] = molecular target: Phospholipid hydroperoxide glutathione peroxidase GPX4 (Homo sapiens) (UniProt P36969); experiment: Primary qHTS Assay for Inhibitors of Recombinant Selenoprotein Glutathione Peroxidase 4 (GPX4) (AID 1845192); settings: recombinant GPX4, GR-coupled NADPH fluorescence, 15 min; series mostly up to 50 µM; note: nearly all actives have a fitted effect of over 65% in size; note: potency is the fitted concentration of half-maximal effect; for activity change, negative = inhibition: % is set by controls: 0 for no effect and ±100 for the full control effect
Chain of Phospholipid hydroperoxide glutathione peroxidase GPX4 (Homo sapiens) (P36969 whole entry, looked up): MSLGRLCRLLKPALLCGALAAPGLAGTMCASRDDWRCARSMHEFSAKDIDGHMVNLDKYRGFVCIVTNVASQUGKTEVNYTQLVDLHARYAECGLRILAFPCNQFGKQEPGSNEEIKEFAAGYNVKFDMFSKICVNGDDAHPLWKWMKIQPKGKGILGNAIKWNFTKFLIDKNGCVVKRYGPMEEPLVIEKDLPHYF
Procedure, shortened: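 qHTS, GR-coupled: GPX4 200 nM + cpd 30 min RT → GSH 1 mM, NADPH 0.5 mM, GR 100 nM → CHP 0.5 mM start; fluor 340/450 at t0 and t15 min; no-enzyme wells as control.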

[6] = qHTS drug screen for cell cycle checkpoint inhibitors in PARPi-resistant BRCA-mutant ovarian cancer cell lines. (AID 1963452; calls by dose curve; note: potency is the fitted concentration of half-maximal effect); settings: PEO1/OlaR viability, CellTiter-Glo luminescence, 96 h; for Z-AUC: stronger effect = lower value
Procedure, shortened: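 PEO1, PEO4 and PEO1/OlaR ovarian cancer cells, 600 per well, exposed 96 h at 37C to a dilution series. Viability read by CellTiter-Glo luminescence, normalized to DMSO and empty wells; activity summarized as Z-AUC.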

[7] = measured here: PEO1 parental Z-AUC

Row | Compound | Potency [1] | Potency [2] | Potency [3] | Potency [4] | Potency [5] | Z-AUC [6] | Z-AUC [6, 7] | Z-AUC ([6]; measured here: PEO4 Z-AUC) | activity change, negative = inhibition [1] | Potency [6]
1 | CN1C(N)=N[C@](C)(c2cc(NC(=O)c3ccc(F)cn3)ccc2F)CS1(=O)=O | inactive | inactive | inactive | inactive | inactive | 1.51 (inactive) | 0.477 | 0.848 | – | –
2 | CC(C)=CCC[C@](C)(O[C@@H]1O[C@H](CO[C@@H]2O[C@H](CO)[C@@H](O)[C@H](O)[C@H]2O)[C@@H](O)[C@H](O)[C@H]1O)[C@H]1CC[C@]2(C)[C@@H]1[C@H](O)C[C@@H]1[C@@]3(C)CC[C@H](O[C@@H]4O[C@H](CO)[C@@H](O)[C@H](O)[C@H]4O[C@@H]4O[C@H](CO)[C@@H](O)[C@H](O)[C@H]4O)C(C)(C)[C@@H]3CC[C@]12C | inactive | inactive | inactive | – | inactive | 1.47 (inactive) | 1.48 | 1.64 | – | –
3 | COC1=C(OC)C(=O)C(C/C=C(\C)CC/C=C(\C)CC/C=C(\C)CC/C=C(/C)CC/C=C(\C)CC/C=C(\C)CC/C=C(\C)CC/C=C(\C)CC/C=C(\C)CCC=C(C)C)=C(C)C1=O | inactive | inactive | inactive | – | – | – | – | – | – | –
4 | O=c1oc2c(C3OCCCO3)c(O)ccc2c2c1CNCC2 | inactive | inactive | inactive | inactive | 14.3 µM (active) | 0.112 (inactive) | -0.774 | -0.202 | – | –
5 | C=C1CCC2[C@](C)(CO)C(O)CC[C@]2(C)C1C/C=C1/C(=O)OCC1O (stereo partly drawn) | 13.1 µM (active) | 7.42 µM (active) | 7.42 µM (active) | inactive | inactive | 0.689 (inactive) | -0.31 | -0.312 | – | –
6 | C=C1C[C@@H]2CC[C@@]34C[C@H]5O[C@H]6[C@@H](O3)[C@H]3O[C@H](CC[C@@H]3O[C@H]6[C@H]5O4)CC(=O)C[C@@H]3[C@@H](OC)[C@@H](C[C@H](O)CN)O[C@H]3C[C@H]3O[C@@H](CC[C@@H]1O2)C[C@@H](C)C3=C | – | 0.0014 µM (active) | 0.0011 µM (active) | inactive | inactive | – | -3.01 | -2.65 | -7.19% [at 8.44 µM] (inactive) | 0.0089 µM (active)
7 | N#Cc1ccnc(N2C(=O)CC[C@H]2C(=O)N(c2cncc(F)c2)C(C(=O)NC2CC(F)(F)C2)c2ccccc2Cl)c1 (stereo partly drawn) | inactive | inactive | inactive | inactive | inactive | 1.6 (inactive) | 0.937 | 1.33 | – | –
8 | Cc1cccc(/C=N/Nc2cc(N3CCOCC3)nc(OCCc3ccccn3)n2)c1 | inactive | 0.468 µM (active) | 0.296 µM (active) | inactive | inactive | 0.655 (inactive) | 0.0151 | 0.106 | – | –
9 | NS(=O)(=O)c1ccc(Cc2c(-c3cccc(-c4ccccc4)c3)nn(-c3nc(C(=O)O)cs3)c2CC2CC2)cc1 | inactive | – | 5.25 µM (active) | inactive | 6.4 µM (active) | -1.08 (inactive) | -0.77 | -1.44 | – | –
10 | CC(=O)N1c2ccc(-c3ccc(C(=O)O)cc3)cc2[C@H](Nc2ccc(Cl)cc2)C[C@@H]1C | inactive | 0.0934 µM (active) | 0.0934 µM (active) | inactive | – | -0.689 (inactive) | -0.385 | -0.741 | – | –
11 | CC(=O)O/N=C1\C(=O)N(Cc2cc(Cl)ccc2Cl)c2ccc(Cl)cc21 | 14.7 µM (active) | 5.9 µM (active) | 4.17 µM (active) | inactive | – | 1.65 (inactive) | 1.54 | 1.73 | – | –
12 | COc1cc(C(=O)NC(N)=Nc2ccc(C)c(NC(=O)c3ccc(-c4ccccc4)cc3)c2)cc(OC)c1OC | inactive | 13.2 µM (active) | 11.8 µM (active) | inactive | inactive | 0.647 (inactive) | 0.261 | 0.136 | – | –
13 | CC1(N)CCN(c2cccnc2NC(=O)c2nc(-c3ncccc3C(F)(F)F)cnc2N)CC1 | inactive | 16.6 µM (active) | 20.9 µM (active) | inactive | inactive | 0.421 (inactive) | -0.000608 | 0.765 | – | –
14 | COc1ccnc2[nH]cc(C(=O)C(=O)N3CCN(C(=O)c4ccccc4)C[C@H]3C)c12 | inactive | inactive | inactive | inactive | inactive | 1.3 (inactive) | 1.05 | 1.31 | – | –
15 | C[C@]12CCC3[C@@H](CC[C@H]4NC(=O)C=C[C@]34C)[C@@H]1CC[C@@H]2C(=O)Nc1cc(C(F)(F)F)ccc1C(F)(F)F (stereo partly drawn) | inactive | inactive | inactive | inactive | inactive | -1.09 (inactive) | -1.05 | -1.07 | – | –
16 | C[C@H]1CC2[C@@H]3CCC4=CC(=O)C=C[C@]4(C)[C@@]3(F)[C@@H](O)C[C@]2(C)[C@@]1(O)C(=O)CO (stereo partly drawn) | inactive | inactive | 0.105 µM (active) | inactive | inactive | -1.28 (inactive) | -0.45 | -0.996 | – | –
17 | Cn1cc(/C=C/C(=O)c2cccc(F)c2)cc1/C=C/C(=O)NO | inactive | 14.8 µM (active) | 18.6 µM (active) | inactive | – | 0.818 (inactive) | 0.213 | 0.291 | – | –
18 | Cn1cc(/C=C2\C(=O)Nc3cccnc32)c2ccccc21 | 29.4 µM (active) | 5.25 µM (active) | 8.33 µM (active) | inactive | inactive | 1.01 (inactive) | 0.388 | -0.377 | – | –
19 | COC(=O)C1=C(C)NC(c2ncc(F)cc2F)=N[C@H]1c1ccc(F)cc1Cl | 20.8 µM (active) | 14.8 µM (active) | 13.2 µM (active) | – | inactive | 0.0263 (inactive) | 0.182 | 1.13 | – | –
20 | Cc1ccc(NS(=O)(=O)c2cccc(C#N)c2)c2[nH]cc(C#N)c12 | inactive | 0.372 µM (active) | 0.417 µM (active) | inactive | inactive | -0.908 (inactive) | -1.02 | -1.95 | – | –
21 | COC[C@@H](c1ccc(C(F)(F)F)cc1)N1CCN(C2(C)CCN(C(=O)c3c(C)ncnc3C)CC2)C[C@@H]1C | inactive | inactive | inactive | inactive | inactive | 1.18 (inactive) | 1.03 | 0.78 | – | –
22 | N=C(N)c1ccc2nc(-c3cc(CC(=O)N[C@@H](CC(=O)O)C(=O)O)cc(-c4cc(S(N)(=O)=O)ccc4O)c3O)[nH]c2c1 | inactive | inactive | inactive | inactive | inactive | -0.76 (inactive) | -0.562 | -0.379 | – | –
23 | CC1(C)C(N(O)C(=O)Nc2ccc(Cl)cc2)N(c2ccc(Cl)cc2)C(=O)N1CC(=O)N/N=C/C=C/c1ccc([N+](=O)[O-])o1 (stereo not drawn) | 14.7 µM (active) | 7.42 µM (active) | 8.33 µM (active) | inactive | 14.3 µM (active) | 1.66 (inactive) | 1.13 | 1.09 | – | –
